Test results reported in PubChem BioAssay (Tox21).
“And” between values parts separate entries of the source, which are not always exact repeats. Identical values can stand only once. Inconclusive results are not listed. The source made the active and inactive calls. Unless noted, the call rests on the fitted dose curve.

What was measured:
[1] = Nuclear factor erythroid 2-related factor 2/antioxidant responsive element (Nrf2/ARE) small molecule agonists: qHTS cell viability counter screen in human keratinocytes (AID 1919968; active means well fitted curve in the direction sought with a large enough effect in the repeat runs; an effect the other way counts as inactive or inconclusive; further: nearly all actives have a fitted effect of over 55% in size; further: potency means the concentration at half of the fitted maximal effect)
Outline: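 In human HaCaT keratinocytes stably expressing an ARE-driven luciferase, compound exposure lasted 23 h at 37 C under 5% CO2. Viable cells are quantified with a protease-based fluorogenic reagent (CellTiter-Fluor) read 1 h after addition.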

[2] = biological target: Gonadotropin-releasing hormone receptor (Homo sapiens) (UniProt P30968); test: Human gonadotropin-releasing hormone receptor (GnRHR) small molecule agonists, calcium flux assay in GnRHR-HEK293 cells (AID 1920063); further: nearly all actives have a fitted effect of over 35% in size
Sequence of Gonadotropin-releasing hormone receptor (Homo sapiens) (P30968 whole entry, looked up): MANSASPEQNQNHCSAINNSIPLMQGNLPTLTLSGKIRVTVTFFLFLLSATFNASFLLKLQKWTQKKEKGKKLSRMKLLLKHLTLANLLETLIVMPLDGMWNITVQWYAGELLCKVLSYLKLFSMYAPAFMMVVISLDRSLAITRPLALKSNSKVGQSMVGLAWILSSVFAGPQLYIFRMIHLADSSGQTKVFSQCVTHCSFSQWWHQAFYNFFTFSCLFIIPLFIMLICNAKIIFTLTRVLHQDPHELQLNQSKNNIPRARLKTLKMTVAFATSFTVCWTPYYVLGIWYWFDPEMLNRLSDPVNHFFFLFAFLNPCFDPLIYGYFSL
Outline: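 Intracellular calcium rise is the read-out: engineered human GnRHR HEK293 cells, dye-loaded, are exposed to DMSO-dissolved compounds and fluorescence at Ex/Em 480/540 is tracked for 3 min.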

[3] = biological target: KiSS-1 receptor (Homo sapiens) (UniProt Q969F8); test: Human kisspeptin (KISS1R) small molecule agonists, calcium flux assay in KISS1R-HEK293 cells (AID 1920064; active means well fitted curve in the direction sought with a large enough effect in the repeat runs; an effect the other way counts as inactive or inconclusive)
Sequence of KiSS-1 receptor (Homo sapiens) (Q969F8 whole entry, looked up): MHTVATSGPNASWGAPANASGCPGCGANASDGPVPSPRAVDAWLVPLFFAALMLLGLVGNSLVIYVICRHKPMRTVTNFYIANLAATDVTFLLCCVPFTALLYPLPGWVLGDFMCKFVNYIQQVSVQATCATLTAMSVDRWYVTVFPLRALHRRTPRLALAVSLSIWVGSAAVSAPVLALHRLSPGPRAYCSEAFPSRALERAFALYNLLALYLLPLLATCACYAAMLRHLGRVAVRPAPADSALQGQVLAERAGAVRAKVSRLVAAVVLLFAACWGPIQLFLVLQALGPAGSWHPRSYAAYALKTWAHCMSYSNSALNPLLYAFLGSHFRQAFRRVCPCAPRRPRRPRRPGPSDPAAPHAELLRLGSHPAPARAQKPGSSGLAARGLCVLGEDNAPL
Outline: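 Concentration-response testing used 15 concentrations in triplicate on human KISS1R-expressing HEK293 cells. Calcium-dependent fluorescence (Ex/Em 480/540) was followed kinetically for 3 min after compound transfer.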

[4] = G protein-coupled receptor (GPCR) small molecule agonists, calcium flux assay: HEK293 wild type cell line counter screen (AID 1920065)
Outline: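 Fluorescence intensity signals activation. After overnight (18 h) culture and a 1 h calcium dye load at 37 C, compounds are added by pin tool and the plate read at 480/540 nm for 3 min in 1 s steps.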

[5] = p53 small molecule agonists, cell-based qHTS assay with human liver microsomes (AID 1963577)
Outline: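 Cells carrying a p53-responsive bla reporter were rested 5 h (37 C, 5% CO2) before compound transfer. Human liver microsomes plus NADPH, 0.5 mg/mL final apiece, supplied metabolism during the 16 h 37 C exposure.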

[6] = p53 small molecule agonists, cell-based qHTS assay with rat liver microsomes: qHTS cell viability counter screen (AID 1963580); further: nearly all actives have a fitted effect of over 45% in size
Outline: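 Cytotoxicity counter screen: intracellular ATP read by CellTiter-Glo luminescence in the p53 reporter wells. HCT-116 p53RE-bla cells were treated for 16 h at 37 C alongside rat liver microsomes and NADPH, each 0.5 mg/mL final.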

[7] = p53 small molecule agonists, cell-based qHTS assay: qHTS cell viability counter screen (AID 1963581); further: nearly all actives have a fitted effect of over 45% in size
Outline: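 Luminescence from CellTiter-Glo, reflecting ATP content, serves as the cytotoxicity measure; it is taken after the 2 h reporter substrate step in HCT-116 p53RE-bla cells dosed for 16 h at 37 C.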

[8] = biological target: 5-hydroxytryptamine receptor 2A (Homo sapiens) (UniProt P28223); test: 5-hydroxytryptamine receptor 2A (HTR2A) small molecule agonists, cell-based qHTS assay (AID 1963587); further: nearly all actives have a fitted effect of over 30% in size
Sequence of 5-hydroxytryptamine receptor 2A (Homo sapiens) (P28223 whole entry, looked up): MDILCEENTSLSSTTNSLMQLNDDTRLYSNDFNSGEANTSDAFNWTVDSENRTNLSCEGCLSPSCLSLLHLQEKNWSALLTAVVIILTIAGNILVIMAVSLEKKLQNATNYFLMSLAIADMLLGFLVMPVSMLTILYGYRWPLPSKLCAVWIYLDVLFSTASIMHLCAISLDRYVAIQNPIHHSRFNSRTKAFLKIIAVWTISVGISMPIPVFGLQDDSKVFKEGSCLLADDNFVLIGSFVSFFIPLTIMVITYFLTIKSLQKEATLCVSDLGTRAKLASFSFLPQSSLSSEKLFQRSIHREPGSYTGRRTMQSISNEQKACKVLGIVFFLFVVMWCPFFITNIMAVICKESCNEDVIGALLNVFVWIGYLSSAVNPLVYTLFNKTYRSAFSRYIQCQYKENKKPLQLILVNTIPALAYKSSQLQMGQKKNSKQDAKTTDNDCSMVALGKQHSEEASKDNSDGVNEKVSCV
Outline: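 Kinetic calcium-flux fluorescence (2 min, 1 sec intervals) after compound addition in agonist mode. HTR2A-CHO cells were cultured 18 h, then dye-loaded 1 h at 37 C.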

[9] = biological target: Muscarinic acetylcholine receptor M1 (Homo sapiens) (UniProt P11229); test: Cholinergic receptor muscarinic 1 (CHRM1) small molecule antagonists, cell-based qHTS assay (AID 1963588); further: nearly all actives have a fitted effect of over 40% in size
Sequence of Muscarinic acetylcholine receptor M1 (Homo sapiens) (P11229 whole entry, looked up): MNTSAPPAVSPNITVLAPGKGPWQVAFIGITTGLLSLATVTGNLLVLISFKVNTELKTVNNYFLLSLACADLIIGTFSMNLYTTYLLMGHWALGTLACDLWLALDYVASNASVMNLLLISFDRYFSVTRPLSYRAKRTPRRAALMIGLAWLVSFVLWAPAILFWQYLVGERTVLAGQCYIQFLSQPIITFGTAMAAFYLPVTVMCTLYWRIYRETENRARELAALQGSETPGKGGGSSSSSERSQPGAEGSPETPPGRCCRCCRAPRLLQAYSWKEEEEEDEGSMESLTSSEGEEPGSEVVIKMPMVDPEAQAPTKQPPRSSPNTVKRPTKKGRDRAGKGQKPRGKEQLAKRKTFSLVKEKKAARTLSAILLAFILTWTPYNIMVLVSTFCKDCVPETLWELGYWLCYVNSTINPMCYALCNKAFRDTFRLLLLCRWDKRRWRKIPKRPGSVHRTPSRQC
Outline: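 Compounds were tested at 15 concentrations in three independent runs. Dye-loaded CHRM1-CHO cells were exposed 5 min at room temperature before stimulation by acetylcholine added at 50nM. Intracellular calcium was read kinetically on FDSS for 3 min.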

[10] = biological target: Muscarinic acetylcholine receptor M1 (Homo sapiens) (UniProt P11229); test: Cholinergic receptor muscarinic 1 (CHRM1) small molecule agonists, cell-based qHTS assay (AID 1963589); further: nearly all actives have a fitted effect of over 35% in size
Outline: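 Fluorescent calcium dye reports M1 activation in stably transfected CHO cells. Compounds, 15 concentrations, added after 1 h dye loading at 37 C; kinetic reading at 1 sec intervals.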

[11] = p53 small molecule agonists, cell-based qHTS assay with rat liver microsomes (AID 1963578)
Outline: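 Fluorescence from a beta-lactamase reporter under a p53 response element was measured after cells had been incubated 16 h at 37 C with test compound and rat liver microsomes plus NADPH (0.5 mg/mL final each).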

[12] = p53 small molecule agonists, cell-based qHTS assay with human liver microsomes: qHTS cell viability counter screen (AID 1963579); further: nearly all actives have a fitted effect of over 45% in size
Outline: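 Seed p53RE-bla cells at 4,000 per well; incubate 5 h at 37 C; add compound, human liver microsomes and NADPH; incubate 16 h at 37 C; add CellTiter-Glo; after 30 min at room temperature, read luminescence.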

[13] = p53 small molecule agonists, cell-based qHTS assay (AID 1963582; active means well fitted activation curve with a large enough effect in the signal ratio in the repeat runs, not every such curve was filed as active; the % refers to the signal ratio)
Outline: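 After plating, p53RE-bla cells sat 5 h in the incubator; compounds or DMSO vehicle were pinned in; a 16 h incubation at 37 C followed; FRET substrate was added and, 2 h later at RT, fluorescence was measured.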

[14] = biological target: 5-hydroxytryptamine receptor 2A (Homo sapiens) (UniProt P28223); test: 5-hydroxytryptamine receptor 2A (HTR2A) small molecule antagonists, cell-based qHTS assay (AID 1963586); further: nearly all actives have a fitted effect of over 45% in size
Outline: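 CHO cells stably expressing human HTR2A were plated for 18 h at 37 C, then loaded with calcium dye for 1 h. Compounds were preincubated 5 min at room temperature before DOI (4 nM solution) was added. Kinetic fluorescence was read for 3 min.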

[15] = cAMP Responsive Elements (CRE) small molecule antagonists, cell-based qHTS assay (AID 1963591; active means well fitted inhibition curve with a large enough effect in the signal ratio in the repeat runs, not every such curve was filed as active; the % refers to the signal ratio)
Outline: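 Stimulation used NKH477 at a final 0.25 uM for 3 h in compound-treated CRE-bla HEK293T cells, seeded 18 h beforehand. Reporter activity was measured with LiveBLAzer B/G FRET substrate after 2 h at room temperature.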

[16] = biological target: Beta-2 adrenergic receptor (Homo sapiens) (UniProt P07550); test: Adrenergic beta2 receptor (ADRB2) small molecule antagonists, cell-based qHTS assay (AID 1963592); further: series mostly up to about 92 µM; nearly all actives have a fitted effect of over 50% in size
Sequence of Beta-2 adrenergic receptor (Homo sapiens) (P07550 whole entry, looked up): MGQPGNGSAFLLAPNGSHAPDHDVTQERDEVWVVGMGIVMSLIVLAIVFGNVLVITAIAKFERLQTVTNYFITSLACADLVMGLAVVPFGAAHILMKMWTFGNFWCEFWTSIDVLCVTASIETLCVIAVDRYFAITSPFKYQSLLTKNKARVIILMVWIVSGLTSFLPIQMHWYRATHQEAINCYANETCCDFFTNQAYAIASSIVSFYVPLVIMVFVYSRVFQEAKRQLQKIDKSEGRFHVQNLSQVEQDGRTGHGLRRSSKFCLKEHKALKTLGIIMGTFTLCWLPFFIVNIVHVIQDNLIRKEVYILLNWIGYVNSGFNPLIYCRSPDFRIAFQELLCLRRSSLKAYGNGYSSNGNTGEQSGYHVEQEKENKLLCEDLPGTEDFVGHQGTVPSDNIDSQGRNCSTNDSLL
Outline: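 Assay format: CHO-ADRB2 cells, 18-20hr seeding at 37C/5% CO2, then compound plus 1nM isoproterenol agonist mix for 0.5hr RT. Homogeneous time-resolved fluorescence cAMP detection after 1hr, expressed as 665/615 nm ratio.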

[17] = biological target: Beta-2 adrenergic receptor (Homo sapiens) (UniProt P07550); test: Adrenergic beta2 receptor (ADRB2) small molecule agonists, cell-based qHTS assay (AID 1963593);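 further: CHO cells stably overexpressing human ADRB2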
Outline: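 CHO cells stably over-expressing ADRB2 were plated overnight at 37C, then dosed with compounds plus a stimulation mix containing 100uM IBMX and 25uM Ro-20-1724 for 0.5hr at room temperature. cAMP was measured by HTRF competition, 1hr.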

[18] = biological target: D(2) dopamine receptor (Homo sapiens) (UniProt P14416); test: Dopamine D2 receptor (DRD2) small molecule agonists, cell-based qHTS assay (AID 1963594); further: nearly all actives have a fitted effect of over 35% in size
Sequence of D(2) dopamine receptor (Homo sapiens) (P14416 whole entry, looked up): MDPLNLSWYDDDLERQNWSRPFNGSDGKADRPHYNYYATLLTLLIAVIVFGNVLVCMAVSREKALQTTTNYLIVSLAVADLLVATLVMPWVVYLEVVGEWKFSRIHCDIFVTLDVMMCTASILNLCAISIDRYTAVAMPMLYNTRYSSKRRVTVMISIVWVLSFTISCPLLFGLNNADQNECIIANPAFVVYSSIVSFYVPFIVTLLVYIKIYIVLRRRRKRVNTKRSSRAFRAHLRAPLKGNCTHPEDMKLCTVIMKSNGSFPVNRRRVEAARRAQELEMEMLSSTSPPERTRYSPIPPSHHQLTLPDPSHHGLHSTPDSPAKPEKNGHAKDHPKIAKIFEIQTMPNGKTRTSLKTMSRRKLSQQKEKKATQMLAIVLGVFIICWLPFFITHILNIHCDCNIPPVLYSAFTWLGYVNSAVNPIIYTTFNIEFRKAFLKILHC
Outline: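 cAMP accumulation in DRD2-HEK293 cells measured by HTRF after 1 h detection; compounds added 10 min before NKH477 (200nM […]) forskolin-analogue stimulation, 30 min at room temperature, with Ro20-1724 present at 0.1 mM final.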

[19] = biological target: D(2) dopamine receptor (Homo sapiens) (UniProt P14416); test: Dopamine D2 receptor (DRD2) small molecule antagonists, cell-based qHTS assay (AID 1963595; active means well fitted inhibition curve with a large enough effect in the signal ratio in the repeat runs, with a control signal flat; the % refers to the signal ratio)
Outline: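 HEK293 cells stably expressing DRD2 were preincubated with 0.1 mM Ro20-1724, then with compound for 10 min at room temperature. Cells were stimulated with 200 nM NKH477 plus 12 nM quinpirole for 30 min, and cAMP was read by HTRF.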

[20] = cAMP Responsive Elements (CRE) small molecule agonists, cell-based qHTS assay (AID 1963590)
Outline: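 Compound exposure lasted 3 h at 37 C/5% CO2 in CRE-bla HEK 293T cells grown in assay medium with 10% dialyzed FBS and 25 mM HEPES. Reporter signal came from LiveBLAzer B/G FRET substrate, 2 h, room temperature.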

Measured: Potency

CN(C)c1ccc(N=O)cc1
inactive: [2] | [3] | [4] | [5] | [6] | [7] | [8] | [9] | [10]
active: [1] 27.4 µM and 54.5 µM

CC(C)(C)OOC(C)(C)C
inactive: [1] | [2] | [3] | [4] | [5] | [11] | [12] | [6] | [7] | [13] | [14] | [8] | [9] | [10] | [15] | [16] | [17] | [18] | [19]

Nc1ccccc1
inactive: [1] | [2] | [3] | [4] | [5] | [11] | [12] | [6] | [7] | [13] | [14] | [8] | [10] | [20] | [16] | [17] | [18] | [19]

BrC(Br)Br
inactive: [1] | [2] | [3] | [4] | [5] | [11] | [12] | [7] | [13] | [14] | [8] | [9] | [10] | [20] | [15] | [16] | [18] | [19]

COc1ccc(CO)cc1
inactive: [1] | [2] | [3] | [4] | [5] | [11] | [12] | [6] | [7] | [13] | [14] | [8] | [9] | [10] | [20] | [15] | [17] | [18] | [19]

Cc1cccc(N)c1C
inactive: [1] | [2] | [3] | [4] | [5] | [11] | [7] | [13] | [14] | [8] | [10] | [20] | [15] | [16] | [18] | [19]

CC1CCC(=O)O1 (stereo not drawn)
inactive: [1] | [2] | [3] | [4] | [5] | [11] | [12] | [6] | [7] | [13] | [14] | [8] | [9] | [10] | [20] | [15] | [16] | [18] | [19]

CCNc1nc(NC(C)(C)C)nc(SC)n1
inactive: [1] | [2] | [3] | [4] | [5] | [11] | [12] | [6] | [7] | [13] | [14] | [9] | [20] | [16] | [18] | [19]

CCCCCCCCOC(=O)c1ccc(C(=O)OCCCCCCCC)c(C(=O)OCCCCCCCC)c1
inactive: [1] | [2] | [3] | [4] | [5] | [11] | [12] | [6] | [7] | [13] | [14] | [8] | [10] | [20] | [15] | [16] | [17] | [18] | [19]

O=C(CCl)CCl
inactive: [2] | [3] | [4] | [5] | [11] | [6] | [7] | [13] | [14] | [8] | [9] | [10] | [20] | [15] | [16] | [18] | [19]
active: [1] 50.3 µM and 54.5 µM

OCC(Cl)CCl (stereo not drawn)
inactive: [1] | [2] | [3] | [4] | [5] | [11] | [12] | [6] | [7] | [13] | [8] | [9] | [10] | [20] | [15] | [16] | [17] | [18] | [19]

CCC(Cl)[N+](=O)[O-] (stereo not drawn)
inactive: [1] | [2] | [3] | [4] | [5] | [11] | [12] | [6] | [7] | [13] | [14] | [8] | [9] | [10] | [15] | [16] | [18] | [19]

OCc1ccco1
inactive: [1] | [2] | [3] | [4] | [5] | [11] | [12] | [7] | [13] | [14] | [8] | [9] | [10] | [20] | [15] | [16] | [17] | [18] | [19]
